Results on 3 molecules are retold here after the supplement of paper PMC8728848.

About 410 targets per protein were measured; listed, in parts, are those with the strongest signals and a random draw of the rest.

Holding throughout (experiment): glycan array binding signal (z-score within array); higher = stronger binding
Holding throughout (conditions): glycan notation: IUPAC condensed, linker removed

For test [1], the target named is Fuc(a1-2)Gal(b1-3)GalNAc(b1-3)Gal. In outline:
(§1)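 Glycan array data were curated from 3228 arrays in the Consortium for Functional Glycomics database and kept only where the protein sequence was available. Glycan names were converted to IUPAC-condensed notation, and columns mapping to the same glycan were averaged. The binding signal is a within-array Z-score, averaged across arrays of the same protein sequence at different concentrations or buffers and across linkers. Negative Z-scores can be read as non-binding.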

Test [2] has as its target Fuc(a1-2)Gal(b1-4)[Fuc(a1-3)]GalNAc(b1-3)Gal(b1-4)[Fuc(a1-3)]GlcNAc. The method in brief: as §1
The target in test [3] is Fuc(a1-3)[GalNAc(b1-4)]Gal(b1-4)GlcNAc. The method in brief: as §1
Test [4] deals with Gal(b1-3)[GlcNAc(b1-6)]GlcNAc. In outline:
as §1

For test [5], the target named is Gal(b1-4)GlcNAc(b1-3)Gal(b1-4)[Fuc(a1-3)]GlcNAc(b1-3)Gal(b1-4)[Fuc(a1-3)]GlcNAc. The method in brief:
as §1

The target in a further test is GalNAc(b1-4)GlcNAc. The method in brief:
as §1

Test [6] concerns the target GlcNAc(a1-3)Gal(b1-4)GlcNAc. The method in brief: as §1
The target in test [7] is GlcNAc(b1-3)Gal(b1-3)GalNAc. The method in brief:
as §1

Test [8] addresses GlcNAc(b1-4)GlcNAc(b1-4)GlcNAc(b1-4)GlcNAc(b1-4)GlcNAc. The method in brief:
as §1

For test [9], the target named is GlcNAc(b1-4)GlcNAc(b1-4)GlcNAc(b1-4)GlcNAc(b1-4)GlcNAc(b1-4)GlcNAc. The method in brief: as §1
Test [10] addresses Neu5Ac(a2-3)Gal(b1-3)[Neu5Ac(a2-3)Gal(b1-4)]GlcNAc. In outline: as §1
The target in a further test is Neu5Ac(a2-3)Gal(b1-4)Glc. The method in brief: as §1
The target in test [11] is Neu5Ac(a2-3)Gal(b1-4)GlcNAc(b1-3)Gal(b1-4)GlcNAc. In outline: as §1
Test [12] addresses Neu5Ac(a2-3)Gal(b1-4)GlcNAc(b1-3)Gal(b1-4)GlcNAc(b1-3)Gal(b1-4)GlcNAc. The method in brief:
as §1

For test [13], the target named is Neu5Ac(a2-8)Neu5Ac(a2-8)Neu5Ac(a2-8)Neu5Ac(a2-3)[GalNAc(b1-4)]Gal(b1-4)Glc. In outline:
as §1

In test [14] the target is Neu5Gc(a2-3)Gal(b1-4)GlcNAc. The method in brief:
as §1

The target of test [15] is Fuc(a1-2)Gal(b1-3)GalNAc(b1-4)[Neu5Ac(a2-3)]Gal(b1-4)Glc. In outline: as §1
In the next test the target is Fuc(a1-2)Gal(b1-4)GlcNAc. In outline: as §1
The next test concerns the target Fuc(a1-2)[Gal(a1-3)]Gal. In outline: as §1
Test [16] deals with Fuc(a1-2)[GalNAc(a1-3)]Gal(b1-4)[Fuc(a1-3)]GlcNAc. In outline: as §1
Test [17] deals with Fuc(a1-2)[GalNAc(a1-4)]Gal(b1-4)GlcNAc. In outline: as §1
For the next test, the target named is Gal(a1-2)Gal. In outline: as §1
The target in test [18] is Gal(b1-3)[Fuc(a1-4)]GlcNAc(b1-3)Gal(b1-4)[Fuc(a1-3)]GlcNAc. The method in brief:
as §1

The target of test [19] is Gal(b1-4)GlcNAc(b1-3)Gal(b1-4)GlcNAc(b1-3)Gal(b1-4)GlcNAc. The method in brief:
as §1

In test [20] the target is Gal(b1-4)GlcNAc(b1-6)Gal(b1-4)GlcNAc(b1-6)GalNAc. In outline:
as §1

In test [21] the target is Gal(b1-4)GlcNAc(b1-6)GalNAc. In outline: as §1
The target of the next test is Gal3S(b1-3)GalNAc. In outline:
as §1

The target of another test is Gal3S(b1-4)Glc6S. The method in brief: as §1
A further test deals with Gal3S(b1-4)GlcNAc6S. The method in brief: as §1
Another test concerns the target Gal3S6S(b1-4)GlcNAc6S. In outline:
as §1

In a further test the target is Gal4S6S(b1-4)GlcNAc. In outline:
as §1

In another test the target is Gal6S(b1-4)Glc6S. The method in brief: as §1
In another test the target is GlcA(b1-3)Gal. The method in brief:
as §1

In test [22] the target is GlcNAc(b1-2)Man(a1-3)[GlcNAc(b1-2)Man(a1-6)]Man(b1-4)GlcNAc(b1-4)GlcNAc. The method in brief: as §1
The target in the next test is GlcNAc(b1-6)GalNAc. In outline: as §1
Test [23] addresses Man(a1-2)Man(a1-3)[Man(a1-6)]Man(a1-6)[Man(a1-2)Man(a1-3)]Man(b1-4)GlcNAc(b1-4)GlcNAc. The method in brief: as §1
Test [24] deals with Neu5Ac(a2-3)Gal(b1-3)GalNAc(b1-3)Gal(b1-4)GlcNAc. The method in brief: as §1
In test [25] the target is Neu5Ac(a2-3)Gal(b1-4)[Fuc(a1-3)]GlcNAc(b1-3)Gal. The method in brief:
as §1

The target of test [26] is Neu5Ac(a2-3)[Neu5Ac(a2-6)]GalNAc. In outline: as §1
The target in the next test is Neu5Gc(a2-6)GalNAc. In outline:
as §1

Test [27] has as its target Fuc(a1-2)Gal(b1-3)[Fuc(a1-4)]GlcNAc. The method in brief: as §1
A further test has as its target Fuc(a1-2)Gal(b1-4)Glc. The method in brief:
as §1

Test [28] addresses Fuc(a1-2)Gal(b1-4)GlcNAc(b1-3)Gal(b1-4)GlcNAc. In outline: as §1
The target of test [29] is Fuc(a1-2)[Gal(a1-3)]Gal(b1-4)Glc. In outline: as §1
Test [30] has as its target Fuc(a1-2)[GalNAc(a1-3)]Gal(b1-3)GlcNAc. The method in brief: as §1
Another test deals with Fuc(a1-3)GlcNAc. In outline:
as §1

The target of test [31] is Gal(a1-3)[Gal(a1-4)]Gal(b1-4)GlcNAc. The method in brief: as §1
A further test deals with Gal(a1-4)Gal(b1-4)GalNAc. In outline: as §1
In test [32] the target is Gal(b1-3)[GlcNAc(b1-6)]GalNAc. In outline:
as §1

Another test has as its target Gal(b1-4)GlcNAc. In outline:
as §1

The target of another test is GalNAc(a1-3)Gal. The method in brief:
as §1

The target in the next test is Glc(a1-4)Glc. The method in brief: as §1
The target of test [33] is GlcNAc(b1-2)Gal(b1-3)GlcNAc. In outline:
as §1

Test [34] has as its target Man(a1-2)Man(a1-2)Man(a1-3)Man. In outline:
as §1

In test [35] the target is Man(a1-2)Man(a1-2)Man(a1-3)[Man(a1-2)Man(a1-6)[Man(a1-3)]Man(a1-6)]Man(b1-4)GlcNAc(b1-4)GlcNAc. The method in brief: as §1
The target of a further test is Man(a1-3)[Man(a1-6)]Man. The method in brief:
as §1

For test [36], the target named is Neu5Ac(a2-3)Gal(b1-3)[Fuc(a1-4)]GlcNAc. In outline: as §1
The target of test [37] is Neu5Ac(a2-3)Gal(b1-4)[Fuc(a1-3)]GlcNAc6S. In outline: as §1
The target of test [38] is Neu5Ac(a2-3)[GalNAc(b1-4)]Gal(b1-4)Glc. The method in brief: as §1

B1: chitinase 3-like protein 2 (Homo sapiens) (protein)
chain: YKLVCYFTQWSQDRQEPGKFTPENIDPFLCSHLIYSFASIENNKVIIKDKSEVMLYQTINSLKTKNPKLKILLSIGGYLFGSKGFHPMVDSSTSRLEFINSIILFLRNHNFDGLDVSWIYPDQKENTHFTVLIHELAEAFQKDFTKSTKERLLLTAGVSAGRQMIDNSYQVEKLAKDLDFINLLSFDFHGSWEKPLITGHNSPLSKGWQDRGPSSYYNVEYAVGYWIHKGMPSEKVVMGIPTYGHSFTLASAETTVGAPASGPGAAGPITESSGFLAYYEICQFLKGAKITRLQDQQVPYAVKGNQWVGYDDVKSMETKVQFLKNLNLGGAMIWSIDMDDFTGKSCNQGPYPLVQAVKRSLGSL
For B1, the “glycan array binding signal (z-score)” value is -0.164 in test [1]; -0.22 in test [2]; -0.196 in [3]; -0.209 in [4]; -0.183 in test [5]; 2.63 in the test with GalNAc(b1-4)GlcNAc. Moreover, the “glycan array binding signal (z-score)” value is -0.271 in test [6]; -0.22 in [7]; 7.67 in [8]; 9.06 in [9]; -0.116 in [10]; -0.233 with Neu5Ac(a2-3)Gal(b1-4)Glc. Further, the “glycan array binding signal (z-score)” value in test [11] was -0.269; in test [12] it was -0.127; in test [13], 1.51; in test [14], 0.093.

B2: S100A12 (Homo sapiens), P80511 (protein)
chain: MTKLEEHLEGIVNIFHQYSVRKGHFDTLSKGELKQLLTKELANTIKNIKDKAVIDEIFQGLDANQDEQVDFQEFISLVAIALKAAHYHTHKE
For the molecule B2, the “glycan array binding signal (z-score)” value is 1.87 in test [1]; -0.259 in test [15]; -0.748 with Fuc(a1-2)Gal(b1-4)GlcNAc; -0.758 with Fuc(a1-2)[Gal(a1-3)]Gal; -0.154 in test [16]; -0.766 in test [17]. Moreover, the “glycan array binding signal (z-score)” value is 0.006 with Gal(a1-2)Gal; -0.056 in test [18]; -0.226 in test [19]; -0.768 in [20]; -0.528 in test [21]; 0.207 with Gal3S(b1-3)GalNAc. Besides, the “glycan array binding signal (z-score)” value with Gal3S(b1-4)Glc6S is 2.45; with Gal3S(b1-4)GlcNAc6S, 2.67; with Gal3S6S(b1-4)GlcNAc6S, 2.83; with Gal4S6S(b1-4)GlcNAc, 2.91; with Gal6S(b1-4)Glc6S, 2.19; with GlcA(b1-3)Gal it was 0.368. Besides, the “glycan array binding signal (z-score)” value was 1.79 in [22]; -0.158 in test [9]; -0.903 with GlcNAc(b1-6)GalNAc; -0.256 in [23]; -0.704 in test [24]; -0.943 in test [25]. In addition, the “glycan array binding signal (z-score)” value was 0.727 in test [26] and -0.009 with Neu5Gc(a2-6)GalNAc.

B3: TLEC1 (Arabidopsis thaliana), Q9C5Q9 (protein)
chain: MSGASSVSSICSSNVSLIPTGPQVFINFRGKDLRKGFMSFLKPALKKEKINVFIDEQEERGKYLISLFDTIGESKIALVIFSEGYCESHWCMDELVKIKEYMDQNRLIIIPIFYRLDLDVVKDLTGKFGDNFWDLVDKYQPEPKKLHKWTEALFSVCELFSLILPKHSDISDRDFVKSIVKAVKKVQKNFFQRRNGEIEYQDFSVPACKLTITMHESPNEEAVQVTVLNEFYQMKNQSPVPSYEFKFWVDLTRPKGNVFMIDARDLSIAWSEDSNHWTWLPLPNQNSNESVMEIAFLKSASWLDVAGKFDTRYLTPRTRYEVVFVVKLEYTFEWETLVKLKLDLPNTWEKPQEQSVDMFDYISDQWLDIPVGEFTTSKKNVGEISFAMYEHECQLWKSGLFVKGVTIRPKY
Consider B3, for which the “glycan array binding signal (z-score)” value was 0.538 in test [1]; -0.075 in test [27]; 1.08 with Fuc(a1-2)Gal(b1-4)Glc; 0.966 in test [28]; 1.49 in [2]; -0.268 with Fuc(a1-2)[Gal(a1-3)]Gal. Besides, the “glycan array binding signal (z-score)” value in test [29] was -0.089; in test [30] it was 0.897; in the test with Fuc(a1-3)GlcNAc, 1.82; in test [31], -0.228; with Gal(a1-4)Gal(b1-4)GalNAc, -0.13; in test [32], -0.317. For the same molecule, the “glycan array binding signal (z-score)” value with Gal(b1-4)GlcNAc was -0.385; in the test with Gal3S(b1-4)Glc6S, 1.16; with Gal3S6S(b1-4)GlcNAc6S, 12.3; with Gal6S(b1-4)Glc6S, 1.65; in the test with GalNAc(a1-3)Gal, -0.288; with Glc(a1-4)Glc, -0.148. Moreover, the “glycan array binding signal (z-score)” value in test [33] was -0.386; in test [34], -0.005; in test [35], -0.509; with Man(a1-3)[Man(a1-6)]Man, -0.105; in [36] it was -0.525; in [37] it was -0.464. Further, the “glycan array binding signal (z-score)” value in test [38] is -0.46.
